Several values for one entry are separate records, joined by “and”; a condition that tells them apart may be missing. Equal values may be shown once. Records with an inconclusive call do not appear. Where a call stands in place of a potency, no number is given. Activity calls are given as the source filed them. The call rests on the fitted dose curve; in most records, active means well fitted curve in the direction sought with a large enough effect; inconclusive means small, poorly fitted or top-dose-only effect, or another doubt; inactive means no such curve, though single readings can be large; an effect the other way counts as inactive or inconclusive.
Potency means the concentration at half of the fitted maximal effect.

A short description of the first assay: qHTS Screen of the MIPE 4.0 Collection Against Ewings Sarcoma (TC32) (AID 1259256). Further: nearly all actives have a fitted effect of over 45% in size. The conditions noted are these: TC32 Ewing sarcoma viability, CellTiter-Glo, 48 h; series mostly up to 45.8 µM. Summed up:
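After a 4 h attachment period in RPMI/5% FBS, cells were pin-dosed with test compounds; DMSO served as negative and 9.2 uM bortezomib (final) as positive control. Luminescent CellTiter-Glo signal at 48 h defined viability.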
Regarding `CCOC(=O)Nc1ccc(NCc2ccc(F)cc2)cc1N`, the Potency was 20.9 µM (active). Regarding `COC1=CC(C)=C[C@@H](C)[C@@H](O)[C@@H](C)CC(C)=CC=C[C@H](OC)[C@H]([C@@H](C)[C@@H](O)[C@H](C)[C@@]2(O)C[C@@H](O)[C@H](C)[C@@H](C(C)C)O2)OC1=O`, the Potency was 0.0033 µM (active). On to `O=C(Oc1ccc([N+](=O)[O-])cc1)N1CCN(Cc2cccc(Oc3ccccc3)c2)CC1`, for which the Potency result was “inactive”. Same read-out and setting: the result for `c1ccc(CCCN2CCN(CCOC(c3ccccc3)c3ccccc3)CC2)cc1` reads 20.9 µM (active); that for `CCOC(=O)c1c(C(C#N)=CN)c2ccc(Cl)c(Cl)c2n1C`, “inactive”. The same measure, in the same setting: to `CC(O)=C(C#N)C(=O)Nc1cc(Br)ccc1Br` belongs 20.9 µM (active). Turning to `O=C1C=CC[C@@H]2[C@H]3CCCN4CCC[C@@H](CN12)[C@@H]34`, the Potency is 16.6 µM (active). For the compound `CN1[C@H]2CC(O)C[C@H]1[C@H]1O[C@H]12` (some centres not stated), the Potency was 23.5 µM (active). The same measure, in the same setting: the result for `CC(C)[C@H]1C(=O)N[C@H](CO)Cc2c[nH]c3cccc(c23)N1C` reads 0.166 µM (active); that for `CC(C)N(CCNC(=O)CN1CCCC1=O)C(C)C`, “inactive”.

As to `O=C(N[C@@H](COc1ccc2[nH]c(=O)[nH]c2c1)c1ccccc1)c1cccn(Cc2ccc(F)c(F)c2)c1=O`, the Potency was 18.7 µM (active). Still for that read-out and setting: to `O=S(=O)(CC1CS1)c1ccc(Oc2ccccc2)cc1` (configuration not stated) belongs 16.6 µM (active). Take `CN1CCN(c2ccc([N+](=O)[O-])c3no[n+]([O-])c23)CC1`: the Potency was 18.7 µM (active).

For the compound `N=c1c2c(-c3ccccc3)c(-c3ccccc3)n(Cc3ccccc3)c2ncn1C1CCC(O)CC1` (configuration not stated), the Potency is 0.662 µM (active). Same read-out and setting: to `COc1ccc(CC2NCCc3cc(OC)c(OC)cc32)cc1OC` (configuration not stated) belongs “inactive”; to `CC=C(C)C(=O)N[C@@H](c1ccccc1)[C@@H](O)C(=O)O[C@H]1C[C@@]2(O)[C@@H](OC(=O)c3ccccc3)[C@@H]3[C@]4(OC(C)=O)CO[C@@H]4C[C@H](O)[C@@]3(C)C(=O)[C@H](OC(C)=O)C(=C1C)C2(C)C`, “inactive”.

Regarding `CC(=CCCC1=CCC(C2=CC(=O)OC2O)OC1O)CCC1=C(C)CCCC1(C)C` (configuration not stated), the Potency was 20.9 µM (active). As for `CCCCCC[C@H]1C(=O)O[C@H](C)[C@H](NC(=O)c2cccc(NC=O)c2O)C(=O)O[C@@H](C)[C@@H]1OC(=O)CC(C)C`, the Potency is 0.0833 µM (active). On the same count and under the same terms, to `CCOC(=O)c1cncn1[C@H](C)c1ccccc1` belongs “inactive”. The same measure, in the same setting: to `O=C(Oc1ccc([N+](=O)[O-])cc1)N1CCC(C(O)(c2ccc3c(c2)OCO3)c2ccc3c(c2)OCO3)CC1` belongs “inactive”; to `c1cc2c(cc1[C@H]1OC[C@H]3[C@H]1CO[C@H]3c1ccc3c(c1)OCO3)OCO2`, “inactive”; to `NC1=NC(=O)N2CC12` (configuration not stated), “inactive”.

On to `CC1(N2CCC(n3c([C@@H]4CCCNC4)nc4ccccc43)CC2)CCCCCCC1`, for which the Potency is 9.35 µM (active). On the same count and under the same terms, to `CC(C)(C)c1cc(C=C(C#N)C#N)cc(Br)c1O` belongs 26.4 µM (active); to `NC1CC1c1ccccc1` (configuration not stated), “inactive”; to `Oc1ccc2c3c1O[C@H]1c4[nH]c5c(c4C[C@@]4(O)[C@@H](C2)N(CC2CC2)CC[C@]314)C[C@@]1(O)[C@H]2Cc3ccc(O)c4c3[C@@]1(CCN2CC1CC1)[C@H]5O4`, “inactive”. Turning to `C[C@]12COC(=O)C[C@@H]1CC[C@@H]1[C@H]2CC[C@@]2(C)[C@H]1CC[C@]2(C)O`, the Potency entry was “inactive”. On the same count and under the same terms, to `C[C@](O)(COc1ccc(C#N)cc1)C(=O)Nc1ccc(C#N)c(C(F)(F)F)c1` belongs “inactive”; to `Cc1c(C(=O)c2cccc3ccccc23)c2cccc3c2n1[C@H](CN1CCOCC1)CO3`, 26.4 µM (active).

The nature of another assay: P-glycoprotein substrates identified in KB-8-5-11 adenocarcinoma cell line, qHTS therapeutic library screen (AID 1346987). Further: nearly all actives have a fitted effect of over 65% in size. The note with it: KB-8-5-11 (P-gp overexpressing) viability, CellTiter-Glo, 72 h; series mostly up to 44.5 µM. Summed up: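 KB-8-5-11: colchicine-selected sub-line of KB-3-1 over-expressing P-gp; assay medium lacked colchicine. 72 h drug exposure at 37 degree C, CellTiter-Glo.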
`CCOC(=O)Nc1ccc(NCc2ccc(F)cc2)cc1N`: the Potency entry is “inactive”.

In the case of `COC1=CC(C)=C[C@@H](C)[C@@H](O)[C@@H](C)CC(C)=CC=C[C@H](OC)[C@H]([C@@H](C)[C@@H](O)[C@H](C)[C@@]2(O)C[C@@H](O)[C@H](C)[C@@H](C(C)C)O2)OC1=O`, the Potency was 14.8 nM (active).

`O=S(=O)(F)Cc1ccccc1`: the Potency entry is “inactive”. For the compound `O=C(Oc1ccc([N+](=O)[O-])cc1)N1CCN(Cc2cccc(Oc3ccccc3)c2)CC1`, the Potency entry is “inactive”. On the same count and under the same terms, to `CCc1c(C(=O)C(N)=O)c2c(OCC(=O)O)cccc2n1Cc1ccccc1` belongs “inactive”; to `c1ccc(CCCN2CCN(CCOC(c3ccccc3)c3ccccc3)CC2)cc1`, 18700 nM (active); to `CCOC(=O)c1c(C(C#N)=CN)c2ccc(Cl)c(Cl)c2n1C`, “inactive”. As for `CC(O)=C(C#N)C(=O)Nc1cc(Br)ccc1Br`, the Potency result was “inactive”. Same read-out and setting: the result for `O=C1C=CC[C@@H]2[C@H]3CCCN4CCC[C@@H](CN12)[C@@H]34` reads “inactive”; that for `CC(C)[C@H]1C(=O)N[C@H](CO)Cc2c[nH]c3cccc(c23)N1C`, “inactive”. Turning to `CC(C)N(CCNC(=O)CN1CCCC1=O)C(C)C`, the Potency entry is “inactive”. With `O=C(N[C@@H](COc1ccc2[nH]c(=O)[nH]c2c1)c1ccccc1)c1cccn(Cc2ccc(F)c(F)c2)c1=O`, the Potency result was “inactive”.

On to `O=S(=O)(CC1CS1)c1ccc(Oc2ccccc2)cc1` (configuration not stated), for which the Potency result was “inactive”. Still for that read-out and setting: the result for `CN1CCN(c2ccc([N+](=O)[O-])c3no[n+]([O-])c23)CC1` reads “inactive”. On the same count and under the same terms, to `N=c1c2c(-c3ccccc3)c(-c3ccccc3)n(Cc3ccccc3)c2ncn1C1CCC(O)CC1` (configuration not stated) belongs 935 nM (active); to `COc1ccc(CC2NCCc3cc(OC)c(OC)cc32)cc1OC` (configuration not stated), “inactive”; to `CC=C(C)C(=O)N[C@@H](c1ccccc1)[C@@H](O)C(=O)O[C@H]1C[C@@]2(O)[C@@H](OC(=O)c3ccccc3)[C@@H]3[C@]4(OC(C)=O)CO[C@@H]4C[C@H](O)[C@@]3(C)C(=O)[C@H](OC(C)=O)C(=C1C)C2(C)C`, 33.2 nM (active). On the same count and under the same terms, the result for `CC(=CCCC1=CCC(C2=CC(=O)OC2O)OC1O)CCC1=C(C)CCCC1(C)C` (configuration not stated) reads “inactive”; that for `CCOC(=O)c1cncn1[C@H](C)c1ccccc1`, “inactive”. On to `O=C(Oc1ccc([N+](=O)[O-])cc1)N1CCC(C(O)(c2ccc3c(c2)OCO3)c2ccc3c(c2)OCO3)CC1`, for which the Potency entry was “inactive”. Same read-out and setting: the result for `c1cc2c(cc1[C@H]1OC[C@H]3[C@H]1CO[C@H]3c1ccc3c(c1)OCO3)OCO2` reads “inactive”; that for `NC1=NC(=O)N2CC12` (configuration not stated), “inactive”. Still for that read-out and setting: to `CC1(N2CCC(n3c([C@@H]4CCCNC4)nc4ccccc43)CC2)CCCCCCC1` belongs 23.5 µM (active) and 20.6 µM (active); to `CCN(CC)C(=O)c1ccc(C2=CC3(CCNCC3)Oc3cccc(O)c32)cc1`, “inactive”. As for `NC1CC1c1ccccc1` (configuration not stated), the Potency result was “inactive”.

Turning to `C[C@@H]1CC[C@H]2[C@@H](C)C(=O)O[C@@H]3O[C@@]4(C)CC[C@H]1[C@]32OO4`, the Potency result is “inactive”.

Take `CC(N[C@H]1C[C@H]1c1ccccc1)c1ccc2c(c1)OCCO2` (some centres not stated): the Potency entry was “inactive”. Consider `CN(C)NC(=O)CCC(=O)O`, for which the Potency entry is “inactive”.

As for `Oc1ccc2c3c1O[C@H]1c4[nH]c5c(c4C[C@@]4(O)[C@@H](C2)N(CC2CC2)CC[C@]314)C[C@@]1(O)[C@H]2Cc3ccc(O)c4c3[C@@]1(CCN2CC1CC1)[C@H]5O4`, the Potency result is “inactive”. The same measure, in the same setting: to `CC[C@H]1C=CC=CC[C@@H](C)[C@H](O)[C@@](C)(O)C(=O)[C@@H](C)[C@H](O)[C@@H](C)C(=O)[C@@H](C)[C@H](O)[C@@H](C)C=CC(=O)O[C@@H]2[C@@H](C)[C@H](CC1)O[C@]1(CC[C@H](C)[C@H](C[C@@H](C)O)O1)[C@H]2C` belongs 1050 nM (active); to `C[C@]12COC(=O)C[C@@H]1CC[C@@H]1[C@H]2CC[C@@]2(C)[C@H]1CC[C@]2(C)O`, “inactive”.

As for `C[C@](O)(COc1ccc(C#N)cc1)C(=O)Nc1ccc(C#N)c(C(F)(F)F)c1`, the Potency result was “inactive”. Take `Cc1c(C(=O)c2cccc3ccccc23)c2cccc3c2n1[C@H](CN1CCOCC1)CO3`: the Potency was 7430 nM (active).

The values above are taken from PubChem BioAssay (NCATS).
